According to PubChem BioAssay (NCATS):
“And” between values parts separate entries of the source, which are not always exact repeats. Equal values may be shown once. Results filed as inconclusive are left out. Where a call stands in place of a potency, no number is given. Where a structure was tested more than once in an assay, its records may differ in their call. The source made the active and inactive calls. Unless noted, the call rests on the fitted dose curve; in most records, active means well fitted curve in the direction sought with a large enough effect; inconclusive means small, poorly fitted or top-dose-only effect, or another doubt; inactive means no such curve, though single readings can be large; an effect the other way counts as inactive or inconclusive.

Tests used:
[1] = AP1 Signaling Pathway (AID 357; active means well fitted curve in either direction with a large enough effect, not every such curve was filed as active); details: ME-180 AP-1-bla reporter, EGF-induced, beta-lactamase ratio, 5 h
How it was run: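 Titration-series screen for positive or negative modulators of EC50 EGF-induced signaling in ME-180 cells carrying an AP-1-driven beta-lactamase reporter. After 5 hours at 37 degrees Celsius, CCF4 460nm/530nm emission ratio gave %Activity; AC50 values derived.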

[2] = target: Cytochrome P450 1A2 (Homo sapiens) (UniProt P05177); test: p450-cyp1a2 (AID 410; calls by dose curve; further: potency means the concentration at half of the fitted maximal effect); details: recombinant CYP1A2, luciferin-ME demethylation, luminescence; series mostly up to 57 µM
How it was run: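 20nM CYP1A2 with 100uM Luciferin-ME (at Km) in 100mM KPO4; compound preincubated 10 min, NADPH regeneration added, 60 min at room temperature. Luciferin quantified by luminescence after detection reagent; normalized to 57 uM furafylline.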

[3] = NFAT Signaling Pathway (AID 444; active means well fitted curve in either direction with a large enough effect, not every such curve was filed as active;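 further: carbachol stimulus at about its EC50 of 1 µM final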); details: Jurkat NFAT-bla M1, carbachol, beta-lactamase ratio, 5 h; at 38 µM (top of the series)
How it was run: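 Jurkat cells carrying an NFAT-driven β-lactamase reporter and co-transfected muscarinic M1 receptor were treated with compound plus carbachol (1 uM final, an EC50 level) for 5 h at 37 °C. CCF4 loading followed for 1 h at RT; 460/530 nm ratio gave %activity.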

[4] = target: Glucocorticoid receptor (Homo sapiens) (UniProt P04150); test: GR-GFP Redistribution (AID 450;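 active means compounds whose dose series gives a full or clear partial fitted curve of increased nuclear translocation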; further: potency means the concentration at half of the fitted maximal effect); details: U2OS GR-GFP nuclear translocation, laser cytometry, 2 h
[5] = target: Glucocorticoid receptor (Homo sapiens) (UniProt P04150); test: GR-EFC Redistribution (AID 451; calls by dose curve; further: potency means the concentration at half of the fitted maximal effect); details: CHO-K1 GR-EFC translocation, beta-gal luminescence, 2 h
How it was run: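 CHO-K1 cells stably expressing nuclear-localized β-gal enzyme acceptor and GR fused C-terminally to the enzyme donor fragment; ligand-driven nuclear translocation restores β-gal by complementation. Compounds titrated up to 46 uM final, 2 h at 37 °C; luminescence read.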

[6] = target: 3',5'-cyclic-AMP phosphodiesterase 4B (Homo sapiens) (UniProt Q07343); test: qHTS Assay for Inhibitors of PDE-IV (AID 607; active means well fitted activation curve with a large enough effect in the main read-out, with a control signal flat, not every such curve was filed as active); details: HEK293 ACTOne CNG channel cells, membrane potential fluorescence; series mostly up to 22.9 µM
How it was run: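 Cell-based read-out of cAMP via a modified cyclic nucleotide-gated channel and membrane potential dye (535/590 nm) in HEK293 cells expressing PDE4 endogenously. Compounds tested up to 22.9 uM final; 100 uM RO 20-1724 reference.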

[7] = target: Guanine nucleotide-binding protein G(i) subunit alpha-1 (Homo sapiens) (UniProt P63096); test: qHTS Assay for Inhibitors of RGS12 GoLoco Motif Activity (Green Fluorophore) (AID 879); details: Galphai1/FITC-RGS12 GoLoco peptide, fluorescence polarization; series mostly up to 57.1 µM;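 further: negative values mean loss of peptide binding seen as reduced polarization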
How it was run: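 Fluorescence polarization assay: 50 nM Gαi1 with 10 nM FITC-labeled RGS12 GoLoco peptide in 10 mM Tris pH 7.5, 150 mM NaCl, 0.1 mM GDP, 0.05% NP40, 10 min at room temperature with compound.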

[8] = target: Cytochrome P450 3A4 (Homo sapiens) (UniProt P08684); test: qHTS Assay for Activators of Cytochrome P450 3A4 (AID 885); details: recombinant CYP3A4, Luciferin-PPXE luminescence, 60 min; series mostly up to 57.1 µM; further: nearly all actives have a fitted effect of over 65% in size
How it was run: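 Signal was normalized against complete inhibition by 57 uM ketoconazole. The reaction used 20nM CYP3A4 with 25uM Luciferin-PPXE, 10-min compound preincubation and a 60-min NADPH-supported step at RT.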

[9] = qHTS Assay for Identification of Small Molecule Agonists for Thrombopoietin (TPO) Signaling Pathway (AID 917); details: TPO signaling pathway reporter cells, agonist qHTS, stimulated with TPO at its EC50; series mostly up to 38.5 µM
How it was run: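 IL-3-dependent murine pro-B Ba/F3 cells, stably transfected with human TPO receptor and GpIIb-promoter luciferase, are incubated 24 hrs at 37 C with test compound and 26 pM TPO; luciferase signal is read after 10 min at room temperature.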

[10] = target: Pyruvate kinase (Leishmania mexicana) (UniProt Q27686); test: qHTS Validation Assay for Inhibitors of Leishmania Mexicana Pyruvate Kinase (AID 945); details: purified L. mexicana pyruvate kinase, enzyme activity, E451W mutant enzyme; series mostly up to 57.5 µM
How it was run: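 Compounds are tested as eight-point concentration series. Reactions contain 0.2 nM LmPYK E451W, 0.5 mM PEP, 0.1 mM ADP, 7 mM MgCl2 and 50 mM KCl at pH 7.2, run 1 h at room temperature, then read by PKLight luminescence.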

[11] = target: Pyruvate kinase PKM (Homo sapiens) (UniProt P14618); test: qHTS Assay for Activators of Human Muscle Pyruvate Kinase (AID 954; active means well fitted curve in the direction sought with a large enough effect, not every such curve was filed as active); details: purified human muscle pyruvate kinase, luciferase-coupled luminescence, 1 h; series mostly up to 57.5 µM
How it was run: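 Human PKM2 activity is measured as ATP generation, detected by luciferase-coupled luminescence. The enzyme (0.1 nM) acts on 0.5 mM PEP and 0.1 mM ADP for 1 h at ambient temperature; data are normalized to uninhibited and full-inhibition wells.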

[12] = target: Alpha-galactosidase A (Homo sapiens) (UniProt P06280); test: Counterscreen for Glucocerebrosidase Inhibitors: qHTS Assay for Human alpha-Galactosidase at pH 4.5 (AID 992); details: purified enzyme, fluorogenic substrate; series mostly up to 76.9 µM
How it was run: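 Quantitative HTS: compounds tested from 0.7 nM up to 77 uM against 2 nM enzyme with 80 uM 4-MU alpha-D-galactopyranoside. The 20 min room-temperature reaction is stopped with 1M NaOH/1M glycine, pH 10.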

[13] = target: alpha-glucosidase (Oryza sativa, rice) (UniProt Q653V4); test: Counterscreen for Glucocerebrosidase Inhibitors: qHTS Assay for Rice alpha-Glucosidase at pH 5.0 (AID 997); details: rice alpha-glucosidase enzyme activity; series mostly up to 76.9 µM
How it was run: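 Rice alpha-glucosidase (4 nM final) with 400 uM 4-methylumbelliferyl-alpha-D-glucopyranoside in citrate buffer pH 5.0, 20 min at room temperature, stopped at pH 10; fluorescence 365/440 nm, compounds 0.7 nM–77 uM, AC50 from Hill fits.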

[14] = qHTS Assay for Lipid Storage Modulators (AID 1519; calls by dose curve); details: Drosophila S3 cells, BODIPY lipid droplet/cell ratio, laser cytometry, cells loaded with oleic acid
How it was run: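 Cells seeded at 5,000 per well were treated with compounds over a concentration series and loaded with oleic acid (400 uM, as added). Lipid droplet fluorescence (488 nm excitation, 500-530 nm channel) was read by laser-scanning cytometry and normalized to 20 uM Triacsin C.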

[15] = target: Ubiquitin carboxyl-terminal hydrolase 1 (Homo sapiens) (UniProt O94782); test: Inhibitors of USP1/UAF1: Pilot qHTS (AID 504865); details: purified USP1/UAF1, Ub-rhodamine cleavage fluorescence; series mostly up to 114 µM;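 further: rhodamine fluorescence freed from ubiquitin-rhodamine substrate followed over time; top concentration of the series differs between compounds; nearly all actives have a fitted effect of over 35% in size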
How it was run: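 Enzyme-free wells gave the negative control, while test wells held 1nM USP1/UAF1 preincubated with compound for 15 min at room temperature. Ub-Rho at 150nM final started the reaction, and fluorescence at 480/540 nm was recorded kinetically.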

[16] = target: DNA dC->dU-editing enzyme APOBEC-3G (Homo sapiens) (UniProt Q9HC16); test: qHTS for inhibitors of Vif-A3G interactions: Validation (AID 588379); details: Vif-A3G protein interaction assay; series mostly up to 46.1 µM
How it was run: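 HeLa cells stably expressing Vif and A3G-eYFP, 700 cells/well, incubated overnight at 37 deg C, then exposed to compound overnight at 37 deg C. Inhibition of Vif-mediated degradation read as increased yellow fluorescence (Ex 488/Em 500-530) by laser-scanning cytometry.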

[17] = test system: Zika virus NS2B-NS3 protease; test: Primary screen GU AMC qHTS for Zika virus inhibitors (AID 1347154); details: Zika NS2B-NS3 unlinked protease, AMC fluorogenic substrate; series mostly up to 54.1 µM; further: nearly all actives have a fitted effect of over 70% in size
How it was run: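 Unlinked Zika NS2B hydrophilic domain/NS3 protease domain noncovalent complex (25 nM final) in 10 mM Tris-HCl pH 8.0, 0.01% Tween 20, with AMC peptide substrate. Fluorescence (ex 340, em 450 nm) change over 15 min, room temperature; percent inhibition fitted to 4-parameter Hill equation.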

[18] = Primary qHTS for small molecule stabilizers of the endoplasmic reticulum resident proteome: Secreted ER Calcium Modulated Protein (SERCaMP) assay (AID 1508630); details: SH-SY5Y GLuc-SERCaMP (Gaussia luciferase released on ER calcium loss) secretion, thapsigargin, luminescence; series mostly up to 38.4 µM
How it was run: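 GLuc-SERCaMP-expressing SH-SY5Y cells, pretreated 16 h with compound, are challenged with thapsigargin to empty ER calcium stores; after 4 h, coelenterazine is added directly to the medium and luminescence is imaged.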

[19] = target: Mitogen-activated protein kinase 10 (Mus musculus) (UniProt Q61831); test: JNK3 AlphaScreen Assay (AID 530; active means well fitted curve in either direction with a large enough effect, not every such curve was filed as active;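 further: kinase came from lysate of stimulated human HepG2 cells; signal reports phosphorylation of biotinylated GST-cJun 1-79 at Ser73 with 10 µM ATP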); details: JNK3 lysate, c-Jun phosphorylation; series mostly up to 57.1 µM
How it was run: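 Inhibitors reduce antibody binding to phosphorylated biotin-cJun, lowering AlphaScreen luminescence. Lysates from HepG2 cells pre-activated by IL-1beta plus TNF-alpha supplied JNK3; compounds were titrated.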

[20] = Stat Signaling Pathway (AID 446; active means well fitted curve in either direction with a large enough effect, not every such curve was filed as active;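 further: ME-180 cervical cancer cells given 40 pM IL-6 alongside compound; SIE-controlled beta-lactamase reporter measured as 460/530 nm FRET emission ratio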); details: ME-180 SIE beta-lactamase reporter, IL-6 stimulated, 5 h; at 38 µM (top of the series)
How it was run: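 Reporter line: ME-180 cervical carcinoma, SIE-beta-lactamase. Treatment: compound with 40 pM IL-6, 5 hrs, 37 C, in low-serum OPTI-MEM with 10 mM HEPES pH 7.3. Detection: 460/530 nm fluorescence.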

[21] = measured here: cell count channel max response
[22] = measured here: lipid channel max response

Guanine nucleotide-binding protein G(i) subunit alpha-1 (Homo sapiens), sequence (P63096 whole entry, looked up): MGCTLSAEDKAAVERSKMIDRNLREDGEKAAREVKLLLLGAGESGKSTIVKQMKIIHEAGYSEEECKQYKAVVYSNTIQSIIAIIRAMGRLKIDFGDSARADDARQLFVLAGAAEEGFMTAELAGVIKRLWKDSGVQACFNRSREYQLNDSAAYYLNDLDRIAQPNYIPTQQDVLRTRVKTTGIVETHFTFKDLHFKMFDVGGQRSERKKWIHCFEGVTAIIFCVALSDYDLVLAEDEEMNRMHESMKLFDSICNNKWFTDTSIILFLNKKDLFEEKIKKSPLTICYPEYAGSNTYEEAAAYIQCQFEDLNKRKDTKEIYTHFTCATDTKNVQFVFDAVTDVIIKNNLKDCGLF
Pyruvate kinase PKM (Homo sapiens), sequence (P14618 whole entry, looked up): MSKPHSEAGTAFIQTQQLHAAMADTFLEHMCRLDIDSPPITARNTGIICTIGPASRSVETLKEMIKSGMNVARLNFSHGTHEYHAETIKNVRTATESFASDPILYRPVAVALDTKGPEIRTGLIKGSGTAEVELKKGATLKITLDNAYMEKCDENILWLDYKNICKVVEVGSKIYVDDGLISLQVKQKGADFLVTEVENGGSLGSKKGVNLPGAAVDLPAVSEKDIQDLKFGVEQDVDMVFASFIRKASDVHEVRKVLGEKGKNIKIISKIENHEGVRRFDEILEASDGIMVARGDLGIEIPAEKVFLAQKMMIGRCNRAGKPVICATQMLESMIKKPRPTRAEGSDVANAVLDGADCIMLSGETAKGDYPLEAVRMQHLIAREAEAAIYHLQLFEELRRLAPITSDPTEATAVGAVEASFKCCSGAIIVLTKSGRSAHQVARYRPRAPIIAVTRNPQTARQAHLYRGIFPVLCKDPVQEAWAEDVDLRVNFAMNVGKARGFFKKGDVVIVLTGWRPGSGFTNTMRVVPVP
3',5'-cyclic-AMP phosphodiesterase 4B (Homo sapiens), sequence (Q07343 whole entry, looked up): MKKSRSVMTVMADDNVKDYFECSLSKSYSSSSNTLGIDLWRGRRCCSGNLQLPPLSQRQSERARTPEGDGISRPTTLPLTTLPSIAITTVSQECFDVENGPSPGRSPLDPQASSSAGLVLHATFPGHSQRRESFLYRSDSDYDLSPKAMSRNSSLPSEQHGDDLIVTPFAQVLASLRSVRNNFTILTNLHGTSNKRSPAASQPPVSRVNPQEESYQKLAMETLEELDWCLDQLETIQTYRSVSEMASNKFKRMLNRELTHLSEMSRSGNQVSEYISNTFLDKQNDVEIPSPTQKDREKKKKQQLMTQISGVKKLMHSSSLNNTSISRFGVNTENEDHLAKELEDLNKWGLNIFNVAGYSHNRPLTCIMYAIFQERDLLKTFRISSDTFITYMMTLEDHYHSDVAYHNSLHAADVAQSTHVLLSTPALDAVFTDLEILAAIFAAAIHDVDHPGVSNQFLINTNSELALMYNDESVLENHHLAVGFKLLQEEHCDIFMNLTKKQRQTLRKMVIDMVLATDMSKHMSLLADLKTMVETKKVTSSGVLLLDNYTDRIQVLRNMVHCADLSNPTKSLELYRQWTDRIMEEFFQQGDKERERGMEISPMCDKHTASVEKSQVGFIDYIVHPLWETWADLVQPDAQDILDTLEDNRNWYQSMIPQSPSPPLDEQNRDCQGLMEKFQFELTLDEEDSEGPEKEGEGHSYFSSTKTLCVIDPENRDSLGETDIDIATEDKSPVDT
Pyruvate kinase (Leishmania mexicana), sequence (Q27686 2-499 E452W): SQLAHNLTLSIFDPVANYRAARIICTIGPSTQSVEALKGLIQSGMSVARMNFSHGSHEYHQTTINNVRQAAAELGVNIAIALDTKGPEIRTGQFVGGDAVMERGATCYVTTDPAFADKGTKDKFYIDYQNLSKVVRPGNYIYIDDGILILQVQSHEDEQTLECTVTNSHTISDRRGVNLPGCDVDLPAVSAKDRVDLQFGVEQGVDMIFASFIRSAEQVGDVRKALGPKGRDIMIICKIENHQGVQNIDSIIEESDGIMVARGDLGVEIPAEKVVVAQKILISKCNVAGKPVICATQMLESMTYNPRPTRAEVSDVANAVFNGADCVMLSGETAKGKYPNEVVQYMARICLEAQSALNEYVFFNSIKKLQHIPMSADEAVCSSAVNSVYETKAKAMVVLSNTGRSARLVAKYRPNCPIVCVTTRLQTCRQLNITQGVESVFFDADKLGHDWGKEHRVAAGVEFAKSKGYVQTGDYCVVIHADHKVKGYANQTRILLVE
Cytochrome P450 1A2 (Homo sapiens), sequence (P05177 whole entry, looked up): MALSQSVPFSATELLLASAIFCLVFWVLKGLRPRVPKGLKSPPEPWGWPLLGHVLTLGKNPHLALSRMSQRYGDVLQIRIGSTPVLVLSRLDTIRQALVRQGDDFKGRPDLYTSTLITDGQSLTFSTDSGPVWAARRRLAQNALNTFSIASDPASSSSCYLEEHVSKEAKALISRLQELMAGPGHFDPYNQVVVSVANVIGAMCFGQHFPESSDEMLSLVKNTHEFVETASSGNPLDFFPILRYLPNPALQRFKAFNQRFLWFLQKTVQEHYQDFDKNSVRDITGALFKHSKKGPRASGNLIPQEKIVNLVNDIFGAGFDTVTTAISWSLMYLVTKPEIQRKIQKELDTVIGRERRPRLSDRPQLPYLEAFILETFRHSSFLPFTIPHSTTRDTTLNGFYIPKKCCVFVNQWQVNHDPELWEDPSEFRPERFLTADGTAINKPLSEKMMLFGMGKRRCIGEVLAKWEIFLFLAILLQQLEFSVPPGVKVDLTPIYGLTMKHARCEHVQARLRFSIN
Glucocorticoid receptor (Homo sapiens), sequence (P04150 whole entry, looked up, the tested form may be a part): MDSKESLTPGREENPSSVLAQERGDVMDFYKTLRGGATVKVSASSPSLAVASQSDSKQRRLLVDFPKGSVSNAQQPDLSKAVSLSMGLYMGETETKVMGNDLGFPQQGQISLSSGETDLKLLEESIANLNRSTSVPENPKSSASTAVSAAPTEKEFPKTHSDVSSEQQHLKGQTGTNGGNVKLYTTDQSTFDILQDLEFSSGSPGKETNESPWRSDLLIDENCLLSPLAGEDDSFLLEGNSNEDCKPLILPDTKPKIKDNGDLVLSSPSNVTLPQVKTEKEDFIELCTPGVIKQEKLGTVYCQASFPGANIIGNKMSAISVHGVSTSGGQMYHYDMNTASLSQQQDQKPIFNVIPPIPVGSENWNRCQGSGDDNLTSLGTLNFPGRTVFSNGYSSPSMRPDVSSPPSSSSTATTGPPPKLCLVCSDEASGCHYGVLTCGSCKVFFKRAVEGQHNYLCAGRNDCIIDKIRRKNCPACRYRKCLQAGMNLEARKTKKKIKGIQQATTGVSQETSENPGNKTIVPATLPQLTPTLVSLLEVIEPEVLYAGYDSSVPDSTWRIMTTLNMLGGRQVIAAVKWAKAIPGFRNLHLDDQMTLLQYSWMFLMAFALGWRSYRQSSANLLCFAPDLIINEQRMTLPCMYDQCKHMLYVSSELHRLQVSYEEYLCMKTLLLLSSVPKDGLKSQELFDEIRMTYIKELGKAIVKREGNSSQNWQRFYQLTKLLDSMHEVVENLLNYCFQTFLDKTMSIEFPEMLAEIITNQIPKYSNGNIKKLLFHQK
DNA dC->dU-editing enzyme APOBEC-3G (Homo sapiens), sequence (Q9HC16 whole entry, looked up): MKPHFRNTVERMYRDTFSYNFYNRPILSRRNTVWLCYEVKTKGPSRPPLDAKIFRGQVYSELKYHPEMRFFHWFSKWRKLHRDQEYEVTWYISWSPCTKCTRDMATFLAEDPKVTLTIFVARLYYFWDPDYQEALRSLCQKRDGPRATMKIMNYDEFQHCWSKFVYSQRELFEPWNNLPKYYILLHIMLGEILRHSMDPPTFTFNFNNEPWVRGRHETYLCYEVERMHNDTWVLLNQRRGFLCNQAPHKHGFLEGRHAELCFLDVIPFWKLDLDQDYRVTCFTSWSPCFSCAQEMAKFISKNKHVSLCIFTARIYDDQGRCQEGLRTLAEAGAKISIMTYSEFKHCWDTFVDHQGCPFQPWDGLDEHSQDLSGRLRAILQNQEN
Alpha-galactosidase A (Homo sapiens), sequence (P06280 whole entry, looked up): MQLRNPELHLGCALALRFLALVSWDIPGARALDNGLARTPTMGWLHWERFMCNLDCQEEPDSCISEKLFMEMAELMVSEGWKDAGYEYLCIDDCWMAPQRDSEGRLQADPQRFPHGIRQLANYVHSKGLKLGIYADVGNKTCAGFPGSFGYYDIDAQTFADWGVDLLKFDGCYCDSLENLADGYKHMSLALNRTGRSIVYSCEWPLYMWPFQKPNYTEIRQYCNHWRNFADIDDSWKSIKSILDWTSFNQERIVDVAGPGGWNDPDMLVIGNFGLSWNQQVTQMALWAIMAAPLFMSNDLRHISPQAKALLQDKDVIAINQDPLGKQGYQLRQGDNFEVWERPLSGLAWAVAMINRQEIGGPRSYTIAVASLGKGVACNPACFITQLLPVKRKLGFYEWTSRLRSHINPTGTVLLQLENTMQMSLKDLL
Cytochrome P450 3A4 (Homo sapiens), sequence (P08684 whole entry, looked up): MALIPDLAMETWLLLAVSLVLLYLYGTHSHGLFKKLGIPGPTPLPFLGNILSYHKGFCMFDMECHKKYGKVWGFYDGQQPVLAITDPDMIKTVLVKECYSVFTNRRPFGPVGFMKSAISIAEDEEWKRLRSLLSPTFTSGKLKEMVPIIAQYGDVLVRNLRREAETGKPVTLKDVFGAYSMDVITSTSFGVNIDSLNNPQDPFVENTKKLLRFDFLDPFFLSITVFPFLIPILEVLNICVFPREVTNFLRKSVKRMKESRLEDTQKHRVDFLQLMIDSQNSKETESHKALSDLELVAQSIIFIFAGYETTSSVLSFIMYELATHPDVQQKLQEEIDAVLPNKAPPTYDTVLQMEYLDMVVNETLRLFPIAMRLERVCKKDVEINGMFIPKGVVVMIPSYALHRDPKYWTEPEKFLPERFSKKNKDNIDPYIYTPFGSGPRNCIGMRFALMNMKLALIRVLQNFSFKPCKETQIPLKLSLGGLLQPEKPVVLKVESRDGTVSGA

SMILES: CC1=C(\C=C/C(C)=C/C=C\C(C)=C\C(=O)O)C(C)(C)CCC1
- activity change, negative = inhibition ([1]; at 17.2 µM (top of the series)): -3.06% (inactive) and -11.4% (inactive)
- activity change, negative = inhibition ([1]; at 38 µM (top of the series)): -26.4% (inactive) and 3.96% (inactive)
- Potency [2]: inactive and 20 µM (active)
- activity change, negative = inhibition [3]: 4.1% (inactive)
- Potency [4]: > 46 µM (inactive) and > 20.6 µM (inactive)
- Potency [5]: > 46 µM (inactive) and > 20.6 µM (inactive)
- Potency [6]: inactive
- outcome [7]: inactive
- Potency [8]: inactive
- Potency [9]: inactive
- Potency [10]: inactive
- outcome [11]: inactive
- outcome [12]: inactive
- outcome [13]: inactive
- activity change, negative = inhibition ([14]; at 25.7 µM (top of the series)): 0.599% (inactive) and 0.957% (inactive)
- max response [14, 21]: -6.58% and 5.14%
- max response [14, 22]: -6.6% and 8.88%
- Potency [15]: inactive
- Potency [16]: inactive
- Potency [17]: inactive
- Potency [18]: inactive

SMILES: C=C[C@@]1(C)CC(=O)[C@@]2(O)[C@@]3(C)[C@@H](O)CCC(C)(C)[C@@H]3[C@H](O)[C@H](OC(C)=O)[C@@]2(C)O1
- Potency [2]: 31.6 µM (active)
- Potency [4]: > 46 µM (inactive)
- Potency [5]: > 46 µM (inactive)
- Potency [19]: inactive
- activity change, negative = inhibition ([14]; at 57.5 µM (top of the series)): -0.114% (inactive)
- max response [14, 21]: 13.9%
- max response [14, 22]: 18.7%
- Potency [15]: inactive
- Potency [16]: inactive
- Potency [17]: inactive
- Potency [18]: inactive

SMILES: O=C(O)[C@H]1CN(CCCP(=O)(O)O)CCN1
- Potency [2]: inactive
- activity change, negative = inhibition [3]: 8.84% (inactive)
- activity, negative = inhibition [20]: 7.55% (inactive)
- Potency [4]: > 46 µM (inactive)
- Potency [5]: > 46 µM (inactive)
- Potency [19]: inactive
- Potency [6]: inactive
- outcome [7]: inactive
- Potency [9]: inactive
- Potency [10]: inactive
- outcome [11]: inactive
- outcome [12]: inactive
- outcome [13]: inactive
- activity change, negative = inhibition ([14]; at 57.5 µM (top of the series)): 5.99% (inactive) and -0.486% (inactive)
- max response [14, 21]: -5.69% and -2.47%
- max response [14, 22]: 0.367% and -3.68%
- Potency [15]: inactive
- Potency [16]: inactive
- Potency [17]: inactive
- Potency [18]: inactive

SMILES: N[C@@H](C(=O)O)c1ccc(P(=O)(O)O)cc1
- Potency [2]: 20 µM (active)
- Potency [4]: > 46 µM (inactive)
- Potency [5]: > 46 µM (inactive)
- Potency [19]: inactive
- Potency [6]: inactive
- activity change, negative = inhibition ([14]; at 57.5 µM (top of the series)): 2.44% (inactive)
- max response [14, 21]: 3.42%
- max response [14, 22]: 7.2%
- Potency [15]: inactive
- Potency [16]: inactive
- Potency [17]: inactive
- Potency [18]: inactive

SMILES: NC(=O)C[C@H](NC(=O)Cc1ccc(O)cc1O)C(=O)O
- Potency [2]: inactive
- Potency [4]: > 46 µM (inactive)
- Potency [5]: > 46 µM (inactive)
- Potency [19]: inactive
- Potency [6]: inactive
- activity change, negative = inhibition ([14]; at 57.5 µM (top of the series)): -1.96% (inactive)
- max response [14, 21]: -23.7%
- max response [14, 22]: -24%
- Potency [16]: inactive
- Potency [17]: inactive
- Potency [18]: inactive

SMILES: N[C@@H]1CCN(O)C1=O
- activity change, negative = inhibition [3]: 0.992% (inactive)
- activity, negative = inhibition [20]: 21.4% (inactive)
- Potency [4]: > 46 µM (inactive)
- Potency [5]: > 46 µM (inactive)
- Potency [19]: inactive
- Potency [6]: inactive
- outcome [7]: inactive
- Potency [9]: inactive
- Potency [10]: inactive
- outcome [11]: inactive
- outcome [12]: inactive
- outcome [13]: inactive
- activity change, negative = inhibition ([14]; at 57.5 µM (top of the series)): 4.58% (inactive)
- max response [14, 21]: 18.8%
- max response [14, 22]: 25.6%
- Potency [15]: inactive
- Potency [16]: inactive
- Potency [17]: inactive
- Potency [18]: inactive
